# Assay outcomes as filed in PubChem BioAssay.
# D1 antag – blocks dopamine activation of the human D1 receptor. 3.2% of 360,000 active. AID 504652. P21728. activity change, negative = inhibition, % at 10 µM. HEK293 TREx D1 cells, calcium flux, dopamine EC80; stronger effect = lower value; in the data active = activity change below about -30%; also: % is scaled to controls: 0 for no effect and ±100 for the full control effect
#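 Tetracycline-induced HEK293 T-REx cells with force-coupled D1 receptor were loaded with a no-wash calcium dye. Compound was added after a 10 s baseline and read kinetically for 180 s; EC80 dopamine was then added and calcium flux followed another 180 s.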
# D1 agonist – agonists of human D1 dopamine receptor | P21728 | HEK293 T-REx D1 cells, calcium flux, agonist mode | activation, % at 2 µM | 1% of 360,000 active | AID 504660; also: 0% is about no effect
#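 Tetracycline-induced HEK293 TREx D1 cells, force-coupled to calcium signalling, were dye-loaded with a no-wash calcium kit. Compound was pin-added after a 10 s baseline. Fluorescence was read kinetically at 1 cycle/s for 180 s, with calcium rises flagged as agonism.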
# TRHR agonist – TRH receptor (human) agonism | TRHR cells, calcium flux fluo-8, FDSS agonist mode | activation, % at 2 µM | AID 493084 | 0.18% of 360,000 active | P34981; also: 0% is about no effect
# Target sequence (P34981 whole entry, looked up): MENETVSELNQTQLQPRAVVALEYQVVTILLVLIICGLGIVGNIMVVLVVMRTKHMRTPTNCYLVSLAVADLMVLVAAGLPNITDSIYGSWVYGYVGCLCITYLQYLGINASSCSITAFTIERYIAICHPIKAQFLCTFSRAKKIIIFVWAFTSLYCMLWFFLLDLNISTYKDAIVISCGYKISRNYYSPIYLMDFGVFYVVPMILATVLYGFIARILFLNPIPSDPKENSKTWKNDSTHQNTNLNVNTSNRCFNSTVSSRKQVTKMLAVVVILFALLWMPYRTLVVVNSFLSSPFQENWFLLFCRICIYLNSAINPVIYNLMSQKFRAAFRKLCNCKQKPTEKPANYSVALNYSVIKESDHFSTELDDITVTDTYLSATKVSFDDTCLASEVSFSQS
#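 Fluo-8-loaded TRHR cells; 10 s baseline, compound added, kinetic Ca2+ fluorescence read 1/s, agonist mode.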
# D1 potentiator – enhances dopamine response at the human D1 receptor | P21728 | HEK293 TREx D1 cells, calcium flux, dopamine EC20 potentiation | potentiation, % at 10 µM | 0.036% of 360,000 active; in the data active = potentiation above about 30%; also: 0% is about no effect
# TRHR enhancer – allosteric enhancers of human TRH receptor; P34981; TRHR cells, fluo-8 calcium fluorescence, EC20 TRH enhancement; enhancement, % at 2 µM; 0.66% of 360,000 active; in the data active = enhancement above about 30%; also: 0% is about no effect
#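 TRHR-expressing cells loaded with fluo-8 calcium dye were read kinetically (ex 480/em 530) during compound addition, then stimulated with an EC20 of TRH (10 nM final). Enhancement of the Gq-mediated intracellular calcium response was scored.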
# Glioma ERSR ind – inducers of ER stress response in human glioma cells | 0.02% of 420,000 active | U87-MG GRP78 promoter luciferase reporter, 16 h | Potency, µM, without a hit: top-dose activation, actives largely listed as activators; active = well fitted activation curve with a large enough effect; also: potency is read from the fitted curve at half-maximal effect; series mostly up to about 76 µM; % of control where 0% means no effect; nearly all actives have a fitted effect of over 35% in size
#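 Stably transfected U87-MG glioma cells carrying a GRP78-based luciferase sensor; 16 h compound incubation. Luminescence end-point read 10 min after Bright-Glo addition at room temperature.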
# * marks the source's active call; other numbers are inactive results; ? = inconclusive; nt = no result shown; ! = not confirmed by another sample. Most compounds without a hit are left out; they make up all but 4% or so of the library. Rule as the data show it, unless noted: active = activation above about 30%; inactive = the rest.
SMILES,D1 antag,D1 agonist,TRHR agonist,D1 potentiator,TRHR enhancer,Glioma ERSR ind
CCOC(=O)NC(c1cccc(Cl)c1)C1CCCCCC1=O (configuration not stated),-10.9,0.2,-1.0,-4.4,8.3,-3.1%
Cc1nc2scc(-c3ccc(C(C)C)cc3)c2c(=O)n1N,-2.6,3.6,-0.3,-1.5,-11.1,-0.4%
CCSc1nnc(NC(=O)CSc2nc3c(c(=O)n2C)SC(C)C3)s1 (configuration not stated),4.6,6.9,-0.4,2.9,0.3,-1.3%
CCOc1cc(CNCCO)ccc1OCC(=O)NC(C)(C)C,-6.3,2.0,0.8,1.5,-2.7,-3.4%
CN(C)C(=S)NCc1ccccc1,-18.0,1.4,-0.2,5.0,37.9*,-4.1%
CC(=O)N1c2ccc(S(=O)(=O)NCCC(=O)NC3CCCC(C)C3C)cc2CC1C (configuration not stated),-39.0*,14.4,-0.5,-5.5,12.0,-2.3%
O=C(CSc1ncccn1)n1c2c(c3ccccc31)CCCC2,-42.5*,6.0,0.3,0.3,3.5,0.6%
Cc1c(NC(=O)c2ccc(C(C)(C)C)cc2)cccc1[N+](=O)[O-],-42.0*,3.3,0.3,-14.7,5.6,-0.4%
N#C/C(=C/c1ccc(N2CCOCC2)o1)C(=O)Nc1ccccc1,-13.5,215.0*,90.2*,0.4,10.2,-0.8%
COc1ccc(C(=S)N2CCN(c3cccc(Cl)c3)CC2)cc1,-33.4*!,2.1,0.1,-1.9,1.2,-1.5%
Clc1cccc(Cl)c1OCCCCN1CCCCC1,-13.8,4.5,0.1,-1.3,-0.6,-0.7%
O=C(COc1ccccc1[N+](=O)[O-])OC1CCS(=O)(=O)C1 (configuration not stated),-78.5*,0.4,0.1,-6.6,-26.9,-3.2%
CC(N)(C(=O)O)c1cccc(CC(=O)O)c1 (configuration not stated),nt,nt,nt,nt,nt,-0.9%
CC(=O)N1CCCc2cc(S(=O)(=O)N3CCC(C(=O)NCc4ccc(N(C)C)cc4)CC3)ccc21,15.4,-0.5,-0.2,-4.9,39.2*,2.3%
Cc1ccc(NC(=O)Cn2nnc3ccccc3c2=O)cc1,-10.1,1.6,-0.5,0.7,4.7,4.6%
CC(CCc1ccccc1)NS(=O)(=O)c1ccccc1 (configuration not stated),-36.7*,7.4,-0.5,-2.8,3.8,-5.8%
COc1ccc(NC(=O)N2CCCC(c3nc(-c4ccc(OC)cc4)no3)C2)cc1 (configuration not stated),-13.8,4.1,-1.1,-2.6,-1.3,1.4%
COc1cccc(Nc2nc(C#N)nc(NC3CCCC3)n2)c1,-33.0*,4.6,-3.2,-0.5,-5.0,nt
CC(=O)Nc1scc(-c2ccccc2)[n+]1-c1ccc(C)cc1,11.4,0.1,-2.0,2.4,-7.5,-1.5%
COc1ccc(-n2nc([N+](=O)[O-])c(=NCCc3ccc(C)cc3)n2O)cc1,-8.7,1.3,-1.4,-2.1,2.4,-0.1%
Cc1cc(C(=O)Nc2cnn(Cc3ccc(Cl)cc3Cl)c2)no1,-6.3,12.1,-0.1,-3.9,6.7,2.6%
C/C(=N\Nc1ncc(Br)cn1)c1cccc([N+](=O)[O-])c1,4.1,3.5,-0.7,0.4,-5.1,7.8%
CC12C(=O)N(c3ccc(C(=O)N4CCOCC4)cc3)C(=O)C1C1c3ccccc3C2c2ccccc21 (configuration not stated),11.8,9.6,0.7,-0.8,-2.3,nt
Cc1ccccc1C(=O)NNC(=S)NC(=O)c1ccccc1,-37.3*,279.3*,58.9*,-0.7,-23.0,9.8%
COc1ccc(-c2cc(=O)c3cc(OCC(=O)OC(C)C)ccc3o2)cc1,-60.3*,18.9,-1.7,-1.4,1.2,-3.7%
Cc1cc(C)n(CC(=O)N/N=C/c2ccc3c(c2)OCO3)n1,1.2,0.8,-0.1,1.9,0.3,-4.2%
CCOC(=O)c1ccc(N2C(=O)c3n[nH]c(-c4ccco4)c3C2c2ccc(C)cc2)cc1 (configuration not stated),37.4,8.8,4.8,9.4,6.2,?
